Laboratory results as given in ChEMBL document CHEMBL3988442, “University of Dundee, Small-Polar-MMV Screening Library” (2021).
The whole screen tested about 66,000 compounds, of which about 960 (1.5%) showed an effect of 50% or more. Only a selection was taken, and strong results are over-represented in it overall.

Tested on: Trypanosoma brucei
Assay: Trypanosoma brucei 72 hour study
Type: functional, organism-based
Set-up: scale not given: in the data most compounds retested in dose-response had high values

OCC1CCCN1c1cc(NCCc2ccsc2)ncn1 (centres undefined)
Percent Effect (30 µM, 30.03 µM): 6.798%

Cc1cc(NC(=O)NCCO)nn1-c1ccc(Cl)cc1Cl
Percent Effect (30 µM, 30.03 µM): -0.9538%

O=C(CN1C(=O)CC2(CCCC2)C1=O)NCCc1nccs1
Percent Effect (30 µM, 30.03 µM): -3.261%

Cc1nc[nH]c1CN(C)CC1CCCN(CCc2ccc(Cl)cc2)C1 (centres undefined)
Percent Effect (30 µM, 30.03 µM): 61.25%

CN(Cc1ccncc1)CC1CCCN(CCc2ccc(Cl)cc2)C1 (centres undefined)
Percent Effect (30 µM, 30.03 µM): 15.49%

CN(Cc1cnc(N)nc1)CC1CCCN(CCc2ccc(Cl)cc2)C1 (centres undefined)
Percent Effect (30 µM, 30.03 µM): -6.233%

CN(Cc1ccccc1O)CC1CCCN(CCc2ccc(Cl)cc2)C1 (centres undefined)
Percent Effect (30 µM, 30.03 µM): 6.545%

CN(Cc1cccc(O)c1)CC1CCCN(CCc2ccc(Cl)cc2)C1 (centres undefined)
Percent Effect (30 µM, 30.03 µM): 55.85%

COc1ccc(CCN2CCCC(CN(C)Cc3[nH]cnc3C)C2)cc1 (centres undefined)
Percent Effect (30 µM, 30.03 µM): 11.78%

Cc1ccc(NC(C)(C)c2nnnn2-c2ccc(Cl)cc2)c(C)c1
Percent Effect (30 µM, 30.03 µM): -23.29%

Cc1nc2cc(C3CCN(Cc4ccccc4F)C3)nn2c(O)c1C (centres undefined)
Percent Effect (30.3 µM, […]): 14.24%

Cc1nnc([C@H]2C[C@@H]3CCN(Cc4ccc(C)o4)C[C@H]3O2)[nH]1.O=C(O)C(F)(F)F
Percent Effect (30 µM, 30.03 µM): -11.08%

COc1cc2c(cc1CN1CCn3c(CO)nnc3C1)CCC2.O=C(O)CC(O)(CC(=O)O)C(=O)O
Percent Effect (30.3 µM, […]): -66.2%

O=C(COCC1CC[C@H]2[C@H](CCN2c2ncccn2)O1)N1CCCC1.O=C(O)C(F)(F)F (some centres undefined)
Percent Effect (30 µM, 30.03 µM): -11.45%

O=C(COC[C@H]1CC[C@H]2[C@H](CCN2c2ncccn2)O1)N1CCCC1.O=C(O)C(F)(F)F
Percent Effect (30 µM, 30.03 µM): 52.31%

O=C(COC[C@H]1CC[C@H]2[C@H](CCN2c2ccccn2)O1)N1CCCC1.O=C(O)C(F)(F)F
Percent Effect (30 µM, 30.03 µM): -34.45%

O=C(CC1CC1)N1CCC2(CC1)CN(c1cccnc1)C(=O)CO2.O=C(O)C(F)(F)F
Percent Effect (30.3 µM, […]): -59.01%

CCOc1ncccc1C(=O)N1CCC(Nc2ccc(C)nn2)CC1
Percent Effect (30.3 µM, […]): 1.842%
Percent Effect (10 mM, 10 mM as filed; unlikely as a test dose): -20.5%

CN(C)S(=O)(=O)N1C[C@H]2C[C@H](C(=O)Nc3cccnc3)[C@@H](C1)O2
Percent Effect (30.3 µM, […]): -739.2%

COc1ccc(-c2cc(C3CC3)c(C#N)c(N)n2)cc1F
Percent Effect (30.3 µM, […]): 93.34%

N#Cc1c(C2CC2)cc(-c2ccc(O)cc2)nc1N
Percent Effect (30 µM, 30.03 µM): 17.72%

N#Cc1c(C2CC2)cc(-c2ccc(F)c(F)c2)nc1N
Percent Effect (30.3 µM, […]): -90.74%

CN(C)CCO[C@@H]1CC[C@H]2[C@H]1OCCN2C(=O)c1ccc(F)cc1.O=C(O)C(F)(F)F
Percent Effect (30.3 µM, […]): -19.82%

CN(C)c1cc(CNC(=O)Nc2ccc(N3CCCC3)nc2)ccn1
Percent Effect (30.3 µM, […]): 18.28%

O=C(CC1CCC2(CC1)CCN(Cc1cccnc1)CC2)N1CC=CC1.O=C(O)C(F)(F)F.O=C(O)C(F)(F)F
Percent Effect (30.3 µM, […]): -37.26%

O=C(C1CCOCC1)N1CCC2(CCN(Cc3nccs3)CC2)CC1.O=C(O)C(F)(F)F
Percent Effect (30 µM, 30.03 µM): 11.85%

O=C(C1CCOC1)N1CCC2(CCN(Cc3nccs3)C2)CC1 (centres undefined)
Percent Effect (30 µM, 30.03 µM): 6.218%

O=C(C1CCOC1)N1CCC2(CCN(Cc3nccs3)CC2)CC1 (centres undefined)
Percent Effect (30 µM, 30.03 µM): 55.49%

CCn1cc(C(=O)N2C[C@H]3C[C@H](Oc4ccccc4)C[C@H]3C2)cn1
Percent Effect (30.3 µM, […]): 7.287%

CS(=O)(=O)NCc1nnc2n1CCN(Cc1ccccn1)C2
Percent Effect (30.3 µM, […]): 73.82%

CS(=O)(=O)NCc1nnc2n1CCN(Cc1ccncc1)C2
Percent Effect (30.3 µM, […]): -346.7%

CS(=O)(=O)NCc1nnc2n1CCN(Cc1cccnc1)C2
Percent Effect (30.3 µM, […]): -308.6%

CC(C)=CCN1C(=O)[C@H]2CC[C@@H]1CN(c1ncccc1C(N)=O)C2
Percent Effect (30 µM, 30.03 µM): 2.727%

CC1c2ncc(CNC(=O)C3CC3)n2CCN1Cc1nccs1.O=C(O)C(F)(F)F (centres undefined)
Percent Effect (30.3 µM, […]): -11.04%

CC(C)(C)n1ncc2c(=O)[nH]c(NC3CC=CC3)nc21
Percent Effect (30 µM, 30.03 µM): 100.8%

CN1CC(Nc2nc3c(cnn3C(C)(C)C)c(=O)[nH]2)CCC1=O (centres undefined)
Percent Effect (30 µM, 30.03 µM): -21.89%

CC(C)(C)n1ncc2c(=O)[nH]c(N3CC(O)C3)nc21
Percent Effect (30 µM, 30.03 µM): 18.67%

Cc1ncc(CN2CCC(N(C)Cc3noc(C4CC4)n3)C2)s1 (centres undefined)
Percent Effect (10 µM): -20.3%

CC(Cn1cccn1)NC(=O)NCc1cccnc1 (centres undefined)
Percent Effect (10 µM): -30.88%

O=C(O)C(c1ccc2c(c1)OCCO2)N1CCC(N2CCSCC2)CC1 (centres undefined)
Percent Effect (30 µM, 30.03 µM): -29.57%

Cc1nc(CN(C)CC2CCCN2c2cccnn2)nc2ccccc12 (centres undefined)
Percent Effect (30.3 µM, […]): 101.1%

CN(Cc1nc(N)c2ccccc2n1)CC1CCCN1c1cccnn1 (centres undefined)
Percent Effect (30 µM, 30.03 µM): 4.932%

Cc1nc2ccccc2nc1CN(C)CC1CCCN1c1cccnn1 (centres undefined)
Percent Effect (30 µM, 30.03 µM): -12.68%

Cc1nn(C)c(N(C)C)c1CNCCOc1ccc2c(c1)OCO2.Cl
Percent Effect (10 µM): -62.44%

CS(=O)(=O)N1CC2(CCN(C(=O)c3ccncc3)CC2)c2ccccc21.O=C(O)C(F)(F)F
Percent Effect (30.3 µM, […]): -14.55%

COc1cccc(CNC2CCCOc3cc(C)ccc32)n1 (centres undefined)
Percent Effect (30 µM, 30.03 µM): -17.07%

CSc1ccc(CN2CCCC3(CNC(=O)c4ccccc4O3)C2)cc1 (centres undefined)
Percent Effect (30.3 µM, […]): 60.61%

O=C(COC1CCCC1)N1C[C@@H]2COC[C@]2(COc2cccnc2)C1.O=C(O)C(F)(F)F
Percent Effect (30.3 µM, […]): -69.72%

Cc1cccc(Cc2nc3c([nH]2)CCCNC3=O)c1
Percent Effect (30 µM, 30.03 µM): -3.182%

COCCN1C(=O)C[C@H]2[C@H]1CCN2Cc1cccc(C#N)c1.O=C(O)C(F)(F)F
Percent Effect (30 µM, 30.03 µM): 17.08%

Cn1nc(C(=O)N2CCOCC2)c2c1CN(CC1CC1)C2.O=C(O)C(F)(F)F.O=C(O)C(F)(F)F
Percent Effect (30.3 µM, […]): -90.45%

Cn1nc(CN2CCCN(C3CCCC3)CC2)c2c(Cl)cccc21
Percent Effect (30.3 µM, […]): 100.6%

CCN1c2ccc(-c3cncn3CCCn3ccnc3C)cc2CC1C.Cl (centres undefined)
Percent Effect (30.3 µM, […]): 7.904%

O=C(C[C@@H]1COC[C@H]2CN(C(=O)c3cccnc3)C[C@@H]12)N1CCCC1.O=C(O)C(F)(F)F
Percent Effect (30 µM, 30.03 µM): -25.13%

Cl.c1ccc(-c2ccc(C3CNCCO3)nc2)cc1 (centres undefined)
Percent Effect (30 µM, 30.03 µM): -8.657%

Cc1ccc(O[C@@H]2C[C@H]3CN(C(=O)c4cccnc4)CCN3C2)cc1.O=C(O)C(F)(F)F.O=C(O)C(F)(F)F
Percent Effect (30 µM, 30.03 µM): 12.8%

CCC1(O)CCCN(c2nc(-c3ccccn3)nc3c2c(C)nn3C)C1 (centres undefined)
Percent Effect (30 µM, 30.03 µM): 51.81%

CN1C(=O)CC[C@@H]2[C@H]1CCN2S(=O)(=O)Cc1ccccc1
Percent Effect (30 µM, 30.03 µM): -49.38%

O=C(COc1ccccc1F)N1CCCCC1c1ccn2ccnc2n1 (centres undefined)
Percent Effect (30.3 µM, […]): -11.94%

CCn1cc(-c2cc(-c3cc(CC(=O)O)cs3)nc(N)c2C#N)c(C)n1
Percent Effect (30 µM, 30.03 µM): -31.42%

O=C(O)C(F)(F)F.O=C([C@@H]1CC[C@@H]2[C@@H](CCN2c2ccncn2)O1)N1CCCCO1
Percent Effect (30.3 µM, […]): -55.7%

O=S(=O)(CCNCc1cc(O)c2cc(F)ccc2n1)N1CCCC1
Percent Effect (30 µM, 30.03 µM): 71.96%

CCN1CCCc2cc(-c3cncn3C(C)CN3CCOCC3)ccc21.Cl (centres undefined)
Percent Effect (30.3 µM, […]): -9.571%

CN1CC(C(=O)NCCc2ccn(-c3ccc(F)cc3)n2)CC1=O (centres undefined)
Percent Effect (30.3 µM, […]): -29.7%

Cc1cc(C)c(-n2cccn2)c(CN2CCOCC(CN(C)C)C2)c1 (centres undefined)
Percent Effect (30.3 µM, […]): -14.72%

COCCNC(=O)[C@H]1C[C@@H]2CCN(c3ccccc3)C[C@H]2O1.O=C(O)C(F)(F)F
Percent Effect (30.3 µM, […]): -28.03%

CC(C)(C)NC(=O)CN1CCNCC1.Cl.Cl
Percent Effect (30 µM, 30.03 µM): -49.47%

CNC(=O)C1CCN(Cc2nc(-c3ccc(SC)cc3)oc2C)C1 (centres undefined)
Percent Effect (30 µM, 30.03 µM): 5.239%

Cc1ccc(N2CCC3(CCN(C(=O)c4ccsc4)CC3)CC2)nn1
Percent Effect (30 µM, 30.03 µM): 20.14%

Cc1n[nH]cc1CNC1(c2ccc(F)cc2)CCCC1
Percent Effect (30.3 µM, […]): -110.9%

COCCn1ccc2cc(NC(=O)COC)ccc21
Percent Effect (30 µM, 30.03 µM): 51.21%

Cc1ccc(CN2CCc3nnc(CN4CCCC4=O)n3CC2)o1.O=C(O)C(F)(F)F
Percent Effect (30.3 µM, […]): 11.51%

O=C(Nc1cccnc1)[C@@H]1CCO[C@@H]2CCN(Cc3cccnc3)C[C@@H]21.O=C(O)C(F)(F)F.O=C(O)C(F)(F)F.O=C(O)C(F)(F)F
Percent Effect (30 µM, 30.03 µM): -27.43%

CC(C)(C)NC(=O)NC(=O)CNc1c(F)cccc1N1CCCC1
Percent Effect (30 µM, 30.03 µM): -52.35%

Cc1ncc(CN2CCCC(O)(c3ccc(F)cc3)CC2)n1C.O=C(O)CC(O)(CC(=O)O)C(=O)O (centres undefined)
Percent Effect (30.3 µM, […]): 5.795%

CNC(=O)[C@@]12CCO[C@@H]1CCN(Cc1ccc3c(c1)OCO3)C2.O=C(O)C(F)(F)F
Percent Effect (30.3 µM, […]): -39.27%

Cl.O=S(=O)(N1CCCC1)N1C[C@@H](c2cccc(F)c2)[C@@H]2NCCCCC[C@H]21
Percent Effect (30.3 µM, […]): -12.23%

CCCN(C(=O)c1cccnc1)c1nc2c(s1)CCc1c-2cnn1C
Percent Effect (30.3 µM, […]): 48.91%

CCCC(=O)N(CCCN1CCOCC1)c1nc2c(C)ccc(Cl)c2s1.Cl
Percent Effect (30.3 µM, […]): 71.42%

O=C(Cn1ccc2ccccc21)Nc1cc(N2CCCC2)ncn1
Percent Effect (30.3 µM, […]): 1.206%

COCCCNC(=O)NCc1cccn1Cc1ccccc1C
Percent Effect (30 µM, 30.03 µM): -24.61%

COc1cccc(CNC(=O)CCC2=Nc3ccccc3S(=O)(=O)N2)c1
Percent Effect (30.3 µM, […]): 9.218%

CCS(=O)(=O)c1ccccc1N1CCC(NC2CCCC2)CC1
Percent Effect (30.3 µM, […]): 22.61%

Cc1occc1C(=O)NCC(=O)N(C)CCCOc1ccccc1
Percent Effect (30 µM, 30.03 µM): -44.45%

Cc1cnn(CCNCc2nc(CNC(=O)c3ccccc3)no2)c1
Percent Effect (30.3 µM, […]): 55.13%

Cc1cc(C)nc(N2CCc3ccc(OC(F)F)cc3C2)n1
Percent Effect (30.3 µM, […]): 70.84%

CCN1C[C@@H]2[C@@H](OC)CCN(S(=O)(=O)c3ccccc3F)[C@@H]2C1.O=C(O)C(F)(F)F
Percent Effect (30 µM, 30.03 µM): 30.94%

Cc1noc([C@@H]2CC[C@@H]3[C@@H](CCN3c3nnc(C)s3)O2)n1.O=C(O)C(F)(F)F
Percent Effect (30.3 µM, […]): -92.4%

O=C(CC1CC1)N1CCC2(CC1)CN(c1ncccn1)CCO2
Percent Effect (30 µM, 30.03 µM): 61.77%

CCN1CC[C@@]2(C(=O)Nc3ccccc3)CCN(S(C)(=O)=O)CC[C@@H]12.O=C(O)C(F)(F)F
Percent Effect (30 µM, 30.03 µM): -16.54%

CO[C@H]1CCN(c2nnc(C)s2)C[C@@H]1Cc1cccc(C)c1.O=C(O)C(F)(F)F
Percent Effect (30.3 µM, […]): 100.1%

O=C(O)C(F)(F)F.c1ccc(N2CCCC3(COCCN(c4nccs4)C3)C2)nc1 (centres undefined)
Percent Effect (30 µM, 30.03 µM): 23.77%

Cn1cc(N2CCC3(CCCN(Cc4ccc(F)cc4)C3)C2=O)cn1.O=C(O)C(F)(F)F (centres undefined)
Percent Effect (30 µM, 30.03 µM): 66.19%
